# In the library only some 6.8% were active in any assay of this set; here they are far more common.
# KB-V1 cytotox: KB-V1 MDR subline cytotoxicity; 400,000 tested, 3.4% active; Potency, µM (series often up to 46.1 µM), most hits filed as cytotoxic; AID 1347076; KB-V1 MDR cells viability, CellTiter-Glo, 72 h; further: on the % scale 0 is the no-effect control and ±100 the full control effect; nearly all actives have a fitted effect of over 60% in size
#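 KB-V1, DMEM (no phenol red) + 10% FBS; cpd pin-transferred, titration series; 72 h, 37 degrees C; CellTiter-Glo, luminescence. Data normalized, curve-fit.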
# TSG101-PTAP inh: blocks PTAP/TSG101 interaction to inhibit HIV-1 budding; Q99816; Fluorescence polarization, FITC-PTAP peptide / Tsg101 binding; Potency, µM (doses to about 115 µM), for inactives: top-dose activity change, negative = inhibition, actives largely listed as inhibitors; 340,000 tested, under 10 active; active means well fitted inhibition curve with a large enough effect in the main read-out, with a control signal flat, not every such curve was filed as active; inconclusive means small, poorly fitted or top-dose-only effect, or effect the other way, or a change in a side signal; inactive means no such curve, though single readings can be large or run the other way; further: % of control where 0% means no effect
# Target sequence (Q99816 whole entry, looked up): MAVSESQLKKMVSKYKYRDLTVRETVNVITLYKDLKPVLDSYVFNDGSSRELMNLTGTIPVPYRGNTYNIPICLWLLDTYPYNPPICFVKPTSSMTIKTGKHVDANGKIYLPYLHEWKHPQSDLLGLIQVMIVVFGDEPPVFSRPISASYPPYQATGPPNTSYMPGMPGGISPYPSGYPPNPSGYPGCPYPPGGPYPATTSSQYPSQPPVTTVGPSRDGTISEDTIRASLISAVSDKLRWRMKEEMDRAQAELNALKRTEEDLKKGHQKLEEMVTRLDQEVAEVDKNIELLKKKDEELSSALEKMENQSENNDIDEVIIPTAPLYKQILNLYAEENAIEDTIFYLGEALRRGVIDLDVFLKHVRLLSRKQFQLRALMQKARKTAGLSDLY
#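 FP read-out: FITC-PTAP peptide, 50 nM final, binding Tsg101 binding domain, 10 uM final; 20 min, r.t.; 10 mM HEPES pH 7.5, 0.15 M NaCl, 0.01% Tween 20, 3 mM EDTA, 0.1 mM TCEP.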
# KB-3-1 tox: KB-3-1 parental cell cytotoxicity | 400,000 tested, 1.4% active | KB-3-1 viability, CellTiter-Glo ATP luminescence, 72 h | Potency, µM (top dose mostly 46.1 µM), usual class: cytotoxic; further: on the % scale 0 is the no-effect control and ±100 the full control effect; nearly all actives have a fitted effect of over 60% in size
#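 Cells are dispensed, compounds pinned in, plates held at 37 °C for 72 h, then CellTiter-Glo is added and luminescence read after 10 minutes. Cell line: parental KB-3-1 in phenol-red-free DMEM, 10% FBS.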
# SW480 rereplic: DNA re-replication induction in SW480 cells. 340,000 tested, 1.8% active. SW480 DNA re-replication, Hoechst DNA content imaging, 48 h. Potency, µM (doses to about 46.1 µM), for inactives: top-dose re-replication activation, most hits filed as activators. AID 624297; further: % of control where 0% means no effect; nearly all actives have a fitted effect of over 55% in size
#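 Image-based DNA-content assay: after two days of treatment, nuclei were labelled with the DNA dye Hoechst and imaged, and hits were compounds raising the count of nuclei showing high fluorescence intensity.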
# MCF10A rerep: inducers of DNA re-replication in MCF 10A breast cells. MCF 10A DNA re-replication, Hoechst nuclear intensity, 48 h. Potency, µM (titrated, usually from 46.1 µM), without a hit: top-dose activity, positive = re-replication, hits mostly activators. 350,000 tested, 2.9% active. AID 624296; further: % of control where 0% means no effect; nearly all actives have a fitted effect of over 50% in size
# PINK1 expr mod: modulators of PINK1 expression | PINK1 immunofluorescence, high-content cytometry, 24 h | Potency, µM (titrated, usually from 76.6 µM), for the others: top-dose activation (PINK1 increase), most hits filed as activators | 410,000 tested, 0.2% active | AID 624263; active means well fitted activation curve with a large enough effect; inconclusive means small, poorly fitted or top-dose-only effect; cell line not stated here; further: % of control where 0% means no effect; nearly all actives have a fitted effect of over 65% in size
#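 Compound titrations (5 concentrations, 24 h) on a stable cell line; DMSO and CCCP controls. Endpoint: fixed-cell PINK1 immunofluorescence with mitochondrial, cell and nuclear markers, scanned by microplate cytometer.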
# * = called active by the depositor; i = inactive; u = inconclusive; x = no result shown; [ ] = remark or other dose. Unless noted, the call rests on the fitted dose curve; in most records, active means well fitted curve in the direction sought with a large enough effect; inconclusive means small, poorly fitted or top-dose-only effect, or another doubt; inactive means no such curve, though single readings can be large; an effect the other way counts as inactive or inconclusive. Potency means the concentration at half of the fitted maximal effect.
SMILES,KB-V1 cytotox,TSG101-PTAP inh,KB-3-1 tox,SW480 rereplic,MCF10A rerep,PINK1 expr mod
C=C1C=C(C(F)F)n2ncc(C(=O)N3CCc4ccccc4C3)c2N1,i,x,u,x,x,0%
CC(C)NC(=O)N1CCCC2(CCN(C(=O)c3cccc(F)c3)CC2)C1,x,x,x,x,x,1%
Cc1ccc2nc(-c3ccc(O)c(O)c3)cn2c1,i,1%,u,27%,-5%,u
O=c1c2ccccc2sc2c(CO)ccc(NCCN3CCCCC3)c12,16µM*,-3%,u,u,25%,-7%
COc1ccc(/C=C\c2onc(C)c2S(=O)(=O)N2CCC(C(=O)Nc3cccc(OC)c3)CC2)cc1,x,x,x,x,x,1%
Cc1nc2ncnn2c(C)c1CCC(=O)NCc1ccc(Cl)cc1,u,x,i,x,x,2%
COc1cc(CNC(C)c2ccccc2)cc(Br)c1OCc1ccccc1 (stereo not given),u,-3%,u,23µM*,u,-1%
Cc1nc(-c2ccc(Cl)cc2)sc1CCNC(=O)c1cccs1,i,x,i,x,x,6%
CC(=O)Nc1ccc2c3c(cccc13)C(=O)N(c1ccccc1)C2=O,i,-3%,i,7%,16%,-1%
C#CCN(C[C@@H]1[C@@H](OC(=O)NCc2ccccc2F)[C@@H](OC(=O)NCc2ccccc2F)Cn2c(=O)ccc(=O)n21)S(=O)(=O)c1ccc(C)cc1,i,x,15µM*,x,x,0%
COc1ccc(CCNC(=O)CCn2c(=O)c3ccccc3n(Cc3ccccc3F)c2=O)cc1OC,i,x,i,x,x,0%
CCOC(=O)N1CCC(NC(=O)c2ccc3c(c2)N(Cc2ccc(F)cc2)C(=O)c2ccccc2S3=O)CC1 (stereo not given),u,x,u,x,x,3%
COc1cc(OC)cc(C(=O)/C=C2\Sc3ccccc3N2C)c1,i,1%,i,u,u,-2%
Cc1cc(C)cc(NC(=O)C2CCCN(S(=O)(=O)c3cccc4nsnc34)C2)c1 (stereo not given),i,x,i,x,x,1%
CN(CCO)C(=O)c1cn(C2CCN(Cc3c(F)cccc3Cl)CC2)nn1,x,x,x,x,x,1%
Cc1cc(C)n2ncc(C(=O)Nc3ccccc3)c2n1,u,x,i,x,x,x
O=C(NC(Nc1ncc(S(=O)(=O)c2ccc([N+](=O)[O-])cc2)s1)(C(F)(F)F)C(F)(F)F)c1ccc(Cl)cc1,u,-4%,21µM*,u,9.2µM*,u
C=CCOC(=O)C(C#N)c1nc2ccccc2nc1N1CCN(Cc2ccc3c(c2)OCO3)CC1 (stereo not given),23µM*,-12%,i,3%,7%,-3%
CCOC(=O)c1ccc(NC(=S)NCCC2=CCCCC2)cc1,u,-1%,i,87%,25%,32µM*
Cn1c(=O)c2c(nc(N3CCCCCC3)n2Cc2cccc3ccccc23)n(C)c1=O,u,-3%,18µM*,-7%,u,2%
c1ccc(-c2cn3c(n2)-c2ccccc2C3)cc1,10µM*,-2%,u,-3%,12%,-1%
COc1ccccc1C1CN(CC(=O)NCC2OCCc3ccccc32)Cc2ccccc2O1 (stereo not given),x,x,x,x,x,0%
Cc1ccc(NC(=S)NNC(=O)CCn2cc(C)cn2)cc1,u,-2%,i,9.2µM*,2%,0%[38.3 µM]
C[C@H](CO)N1C[C@H](C)[C@@H](CN(C)CC2CC2)Oc2c(NC(=O)Cc3ccccc3)cccc2C1=O,u,-7%,6.5µM*,u,27%,4%
CCN1C(=O)c2cccc3c(S(=O)(=O)N4CCNCC4)ccc1c23,i,-7%,i,6.5µM*,u,0%
Cc1ccc(OCc2cc(C(=O)N3CCN(C4CCCC4)CC3)no2)cc1C,u,-3%,i,1%,u,2%
Cc1ccc(N(CC(=O)Nc2ccccc2-c2ccccc2)S(=O)(=O)c2ccccc2)cc1,23µM*,-4%,i,2%,u,8%
COCC(=O)Nc1ccc2c(c1)OCC(=O)N2Cc1ccc(C)cc1,i,-8%,i,5%,23µM*,-1%
Cn1c(C(=O)NCc2ccc(F)cc2)cc2cc(S(=O)(=O)N3CCCCC3)ccc21,x,x,x,x,x,1%

# Screens deposited in PubChem BioAssay by National Center for Advancing Translational Sciences (NCATS).
